# Test results as given in PubChem BioAssay AID1159580 (chemical genetic matrix, 2015).
# Among all 5,500 compounds or so, about 2,000 (36%) were called active. Roughly 18% stayed inconclusive and do not appear here. This is one part of the list. Values without a mark were called inactive. Rule as the data show it: active = normalized growth mostly below about 0.91 (no sharp cut-off); inconclusive = no clear call, values can overlap the other calls; inactive = mostly above about 0.92.
# Assay: chemical genetic growth profiling, strain panel (AID 1159580);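 also: tested at 20 µM; growth read once vehicle control cultures reached saturation at 30 °C; 1 = growth at the plate median or of vehicle wells; lower values mean less growth of the strain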
# Conditions: growth OD
compound,measurement,setting,value
O=C(O)C(O)C(O)C(=O)O (configuration not stated),normalized growth,"S. cerevisiae deletion strains, locus YJR075W, strain HOC1, hits give low values",0.993
same,normalized growth,"S. cerevisiae deletion strains, locus YKL009W, strain mrt4, hits give low values",0.985
same,normalized growth,"S. cerevisiae deletion strains, locus YKL068W, hits give low values",0.98
same,normalized growth,"S. cerevisiae deletion strains, locus YKL085W, strain MDH1 (second series), hits give low values",0.986
same,normalized growth,"S. cerevisiae deletion strains, locus YKL085W, strain MDH1, hits give low values",0.986
same,normalized growth,"S. cerevisiae deletion strains, locus YKL160W, strain elf1, hits give low values",1.01
same,normalized growth,"S. cerevisiae deletion strains, locus YKL190W, strain CNB1, hits give low values",0.978
same,normalized growth,"S. cerevisiae deletion strains, locus YKR001C, strain vps1, hits give low values",0.983
same,normalized growth,"S. cerevisiae deletion strains, locus YKR026C, strain gcn3, hits give low values",1.01
same,normalized growth,"S. cerevisiae deletion strains, locus YKR091W, strain srl3, hits give low values",1
same,normalized growth,"S. cerevisiae deletion strains, locus YLL001W, strain dnm1, hits give low values",0.992
same,normalized growth,"S. cerevisiae deletion strains, locus YLL026W, hits give low values",0.972
same,normalized growth,"S. cerevisiae deletion strains, locus YLL041C, strain sdh2, hits give low values",0.994
same,normalized growth,"S. cerevisiae deletion strains, locus YLR027C, strain aat2, hits give low values",0.999
same,normalized growth,"S. cerevisiae deletion strains, locus YLR039C, strain RIC1, hits give low values",0.961
same,normalized growth,"S. cerevisiae deletion strains, locus YLR058C, strain SHM2, hits give low values",0.976
same,normalized growth,"S. cerevisiae deletion strains, locus YLR102C, strain apc9, hits give low values",0.988
same,normalized growth,"S. cerevisiae deletion strains, locus YLR113W, strain HOG1, hits give low values",0.938
same,normalized growth,"S. cerevisiae deletion strains, locus YLR221C, strain rsa3, hits give low values",0.986
same,normalized growth,"S. cerevisiae deletion strains, locus YLR258W, strain gsy2, hits give low values",0.998
same,normalized growth,"S. cerevisiae deletion strains, locus YLR262C, strain YPT6 (second series), hits give low values",1.01
same,normalized growth,"S. cerevisiae deletion strains, locus YLR262C, strain YPT6, hits give low values",0.934
same,normalized growth,"S. cerevisiae deletion strains, locus YLR268W, strain sec22, hits give low values",0.971
same,normalized growth,"S. cerevisiae deletion strains, locus YLR320W, strain mms22, hits give low values",1
same,normalized growth,"S. cerevisiae deletion strains, locus YLR330W, strain CHS5, hits give low values",0.991
same,normalized growth,"S. cerevisiae deletion strains, locus YLR342W, strain FKS1 (second series), hits give low values",1.03
same,normalized growth,"S. cerevisiae deletion strains, locus YLR342W, strain FKS1, hits give low values",0.997
same,normalized growth,"S. cerevisiae deletion strains, locus YLR357W, strain rsc2, hits give low values",0.966
same,normalized growth,"S. cerevisiae deletion strains, locus YLR370C, strain arc18, hits give low values",1
same,normalized growth,"S. cerevisiae deletion strains, locus YLR371W, strain rom2, hits give low values",0.997
same,normalized growth,"S. cerevisiae deletion strains, locus YLR384C, strain iki3, hits give low values",0.988
same,normalized growth,"S. cerevisiae deletion strains, locus YLR418C, strain cdc73, hits give low values",0.986
same,normalized growth,"S. cerevisiae deletion strains, locus YML016C, strain PPZ1, hits give low values",0.992
same,normalized growth,"S. cerevisiae deletion strains, locus YML032C, strain rad52, hits give low values",1
same,normalized growth,"S. cerevisiae deletion strains, locus YML120C, strain ndi1, hits give low values",0.998
same,normalized growth,"S. cerevisiae deletion strains, locus YML124C, strain tub3, hits give low values",0.997
same,normalized growth,"S. cerevisiae deletion strains, locus YMR058W, strain fet3, hits give low values",1.01
same,normalized growth,"S. cerevisiae deletion strains, locus YMR078C, strain ctf18, hits give low values",0.984
same,normalized growth,"S. cerevisiae deletion strains, locus YMR125W, strain sto1, hits give low values",0.987
same,normalized growth,"S. cerevisiae deletion strains, locus YMR129W, hits give low values",0.995
same,normalized growth,"S. cerevisiae deletion strains, locus YMR205C, strain PFK2, hits give low values",0.981
same,normalized growth,"S. cerevisiae deletion strains, locus YMR223W, strain ubp8, hits give low values",1
same,normalized growth,"S. cerevisiae deletion strains, locus YMR231W, strain pep5, hits give low values",1
same,normalized growth,"S. cerevisiae deletion strains, locus YMR263W, strain SAP30, hits give low values",0.976
same,normalized growth,"S. cerevisiae deletion strains, locus YMR307W, strain GAS1, hits give low values",0.921
same,normalized growth,"S. cerevisiae deletion strains, locus YNL067W, strain RPL9B, hits give low values",0.993
same,normalized growth,"S. cerevisiae deletion strains, locus YNL071W, strain lat1, hits give low values",0.987
same,normalized growth,"S. cerevisiae deletion strains, locus YNL128W, strain TEP1, hits give low values",0.981
same,normalized growth,"S. cerevisiae deletion strains, locus YNL153C, strain GIM3, hits give low values",0.979
same,normalized growth,"S. cerevisiae deletion strains, locus YNL183C, strain NPR1, hits give low values",0.919
same,normalized growth,"S. cerevisiae deletion strains, locus YNL209W, strain ssb2, hits give low values",1.02
same,normalized growth,"S. cerevisiae deletion strains, locus YNL233W, strain BNI4, hits give low values",0.986
same,normalized growth,"S. cerevisiae deletion strains, locus YNL248C, strain rpa49, hits give low values",0.994
same,normalized growth,"S. cerevisiae deletion strains, locus YNL250W, strain rad50, hits give low values",0.987
same,normalized growth,"S. cerevisiae deletion strains, locus YNL271C, strain bni1, hits give low values",0.992
same,normalized growth,"S. cerevisiae deletion strains, locus YNL298W, strain CLA4, hits give low values",0.988
same,normalized growth,"S. cerevisiae deletion strains, locus YNL307C, strain MCK1, hits give low values",0.991
same,normalized growth,"S. cerevisiae deletion strains, locus YNL322C, strain KRE1 (second series), hits give low values",0.985
same,normalized growth,"S. cerevisiae deletion strains, locus YNL322C, strain KRE1, hits give low values",0.99
same,normalized growth,"S. cerevisiae deletion strains, locus YNR049C, strain mso1, hits give low values",1
same,normalized growth,"S. cerevisiae deletion strains, locus YNR052C, strain pop2, hits give low values",0.991
same,normalized growth,"S. cerevisiae deletion strains, locus YOL006C, strain TOP1, hits give low values",0.97
same,normalized growth,"S. cerevisiae deletion strains, locus YOL012C, strain htz1",1.53
same,normalized growth,"S. cerevisiae deletion strains, locus YOL147C, strain pex11, hits give low values",0.987
same,normalized growth,"S. cerevisiae deletion strains, locus YOR001W, strain rrp6, hits give low values",0.991
same,normalized growth,"S. cerevisiae deletion strains, locus YOR061W, strain CKA2, hits give low values",0.959
same,normalized growth,"S. cerevisiae deletion strains, locus YOR069W, strain VPS5, hits give low values",0.997
same,normalized growth,"S. cerevisiae deletion strains, locus YOR070C, strain gyp1, hits give low values",0.984
same,normalized growth,"S. cerevisiae deletion strains, locus YOR080W, strain dia2, hits give low values",1
same,normalized growth,"S. cerevisiae deletion strains, locus YOR083W, strain WHI5, hits give low values",1.01
same,normalized growth,"S. cerevisiae deletion strains, locus YOR106W, strain vam3, hits give low values",0.994
same,normalized growth,"S. cerevisiae deletion strains, locus YOR136W, strain idh2, hits give low values",0.997
same,normalized growth,"S. cerevisiae deletion strains, locus YOR144C, strain elg1, hits give low values",0.986
same,normalized growth,"S. cerevisiae deletion strains, locus YOR184W, strain ser1, hits give low values",1.01
same,normalized growth,"S. cerevisiae deletion strains, locus YOR231W, strain MKK1, hits give low values",0.959
same,normalized growth,"S. cerevisiae deletion strains, locus YOR265W, strain rbl2, hits give low values",0.995
same,normalized growth,"S. cerevisiae deletion strains, locus YOR270C, strain vph1, hits give low values",0.979
same,normalized growth,"S. cerevisiae deletion strains, locus YOR290C, strain snf2, hits give low values",1.02
same,normalized growth,"S. cerevisiae deletion strains, locus YOR316C, strain cot1, hits give low values",0.98
same,normalized growth,"S. cerevisiae deletion strains, locus YPL051W, strain arl3, hits give low values",1.01
same,normalized growth,"S. cerevisiae deletion strains, locus YPL055C, strain LGE1, hits give low values",0.965
same,normalized growth,"S. cerevisiae deletion strains, locus YPL078C, strain atp4, hits give low values",0.999
same,normalized growth,"S. cerevisiae deletion strains, locus YPL106C, strain sse1, hits give low values",0.976
same,normalized growth,"S. cerevisiae deletion strains, locus YPL240C, strain hsp82, hits give low values",0.989
same,normalized growth,"S. cerevisiae deletion strains, locus YPL241C, strain CIN2, hits give low values",1.07 [resistant] (active)
same,normalized growth,"S. cerevisiae deletion strains, locus YPL256C, strain CLN2, hits give low values",0.943
same,normalized growth,"S. cerevisiae deletion strains, locus YPR119W, strain clb2, hits give low values",0.994
same,normalized growth,"S. cerevisiae deletion strains, locus YPR141C, strain kar3, hits give low values",0.97
same,normalized growth,"S. cerevisiae deletion strains, locus YPR163C, strain tif3, hits give low values",0.991
same,normalized growth,"S. cerevisiae deletion strains, locus YPR167C, strain met16, hits give low values",0.98
same,normalized growth,"S. cerevisiae deletion strains, strain wtn01, hits give low values",0.997
same,normalized growth,"S. cerevisiae strains, strain wild type, hits give low values",0.996
